# VLA-4 inh = inhibition in human VLA-4 binding assay, primary screen, VLA-4 allosteric modulator project, MLPCN library, flow cytometry, VLA-4 expressing cells; Integrin alpha-4 (Homo sapiens), P13612; ligand binding flow cytometry; inhibition, % (about 7 µM as worked out from the volumes in the protocol); 330,000 tested, 0.2% active; AID 2557, 2010; in the data active means inhibition above about 50%
# A3A deaminase = APOBEC3A ssDNA deaminase inhibitors, primary screen, selectivity assay for APOBEC3G inhibitor project, biochemical, FAM/TAMRA oligo cleavage fluorescence. inhibition, % at 20 µM. 330,000 tested, 0.41% active. DNA dC->dU-editing enzyme APOBEC-3A (Homo sapiens), P31941. AID 493011, 2011. recombinant A3A, FAM/TAMRA ssDNA deamination fluorescence;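 active means at least 40% inhibition at 20 µM here, with at most 30% in a related deaminase screen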;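 further: plate controls were A3A with DMSO for no effect and wells lacking A3A enzyme for full effect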
# Target sequence (P31941 whole entry, looked up): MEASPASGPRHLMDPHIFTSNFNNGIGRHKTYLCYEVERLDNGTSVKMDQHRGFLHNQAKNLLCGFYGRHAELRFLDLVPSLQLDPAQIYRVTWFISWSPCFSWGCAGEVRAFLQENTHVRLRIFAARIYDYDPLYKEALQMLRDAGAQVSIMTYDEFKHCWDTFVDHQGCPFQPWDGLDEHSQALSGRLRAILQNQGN
# APOBEC3G inh = APOBEC3G DNA deaminase inhibitors, primary screen, biochemical, fluorescence, single-stranded DNA substrate, uHTS; DNA dC->dU-editing enzyme APOBEC-3G (Homo sapiens), Q9HC16; recombinant A3G, ssDNA deamination FAM/TAMRA fluorescence; inhibition, % at 20 µM; 330,000 tested, 0.28% active;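 active means inhibition of at least 40% at 20 µM, with no more than 30% in the related APOBEC3A deaminase screen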;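 further: plate controls were DMSO wells with A3G for no effect and wells lacking A3G enzyme for full effect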
# Target sequence (Q9HC16 whole entry, looked up): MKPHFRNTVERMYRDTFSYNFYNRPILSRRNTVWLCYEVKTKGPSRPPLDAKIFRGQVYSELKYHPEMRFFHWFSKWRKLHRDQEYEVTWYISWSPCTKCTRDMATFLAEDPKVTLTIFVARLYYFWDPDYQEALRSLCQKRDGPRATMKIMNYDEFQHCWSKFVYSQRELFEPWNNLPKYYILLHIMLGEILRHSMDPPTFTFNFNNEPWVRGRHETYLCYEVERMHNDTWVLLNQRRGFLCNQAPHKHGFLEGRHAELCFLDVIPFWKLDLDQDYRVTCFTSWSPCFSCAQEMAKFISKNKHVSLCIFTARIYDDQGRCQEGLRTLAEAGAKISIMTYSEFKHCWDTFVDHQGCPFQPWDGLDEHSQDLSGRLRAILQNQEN
# GRK2 inh = compounds blocking aptamer binding on GRK2 – biochemical, human GRK2, bead flow cytometry, HTS, primary screen | Beta-adrenergic receptor kinase 1 (Homo sapiens), P25098 | inhibition of aptamer binding, % at 10 µM | 330,000 tested, 0.59% active | AID 488847, 2010 | FAM-aptamer displacement from GRK2;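 active means inhibition of aptamer binding above 40%, roughly 3 SD of noise, on plates passing a quality check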;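 further: median bead fluorescence of bound FAM aptamer so fluorescent compounds give negative values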
# VLA-4 mod pick = retest of VLA-4 allosteric modulators, confirmation, cell-based, cherry-picked plates, U937, HUTS-21 LIBS antibody | inhibition, % at 6.7 µM | U937 cells, HUTS-21 LIBS mAb binding, flow cytometry; LDV ligand present at threefold Kd | 1,300 tested, 2% active | shares compounds with VLA-4 inh | AID 2813, 2010; in the data active means inhibition above about 40%;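 further: 0% = ligand without compound and 100% = no ligand background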
# * hit, by the source's call; x = no result shown. Most compounds without a hit are left out; they make up all but 1.4% or so of the library.
SMILES,VLA-4 inh,A3A deaminase,APOBEC3G inh,GRK2 inh,VLA-4 mod pick
O=C(Nc1ccc(C2=NCCN2)cc1)c1ccc(Cl)c(C(=O)Nc2ccc(C3=NCCN3)cc2)c1,42,21,12,0,5
O=C(Nc1ccccn1)C1CCN(C(=O)c2ccc(F)cc2)CC1,26,1,1,1,4
CC(=O)Nc1ccc(S(=O)(=O)Nc2nccc(C)n2)cc1,-10,-2,1,2,-3
Brc1cc2ccccc2[n+](Cc2ccccc2)c1,-5,-5,-8,1,x
CSc1ccc(Cl)c(C(=O)OCC(=O)NCC(C)C)c1,17,12,-7,1,x
Cc1cc(=O)oc2cc(OS(C)(=O)=O)ccc12,41,-3,-3,0,5
CCOc1ccc(NC(=O)Cn2c(=O)oc3cc(Cl)ccc32)cc1,0,0,-2,1,5
CCCCNC(=O)Cn1c(=O)oc2cc(S(=O)(=O)N3CC(C)CC(C)C3)ccc21 (stereo not drawn),-10,-3,-9,2,-4
O=C(Cn1c(=O)oc2ccccc21)N1CCCC1,1,3,-2,0,-3
COc1cccc(CNS(=O)(=O)c2ccc3c(c2)C(C)(C)C(=O)N3C)c1,-13,10,5,5,-6
CC(C)N1CCN(S(=O)(=O)c2ccc3ccccc3c2)CC1,20,-3,-1,0,x
CCc1ccc(N2C(=O)c3cc(N4CCOCC4)c([N+](=O)[O-])cc3C2=O)cc1,43,-1,4,0,-12
CCOc1ccc(NC(=O)C2CCN(S(=O)(=O)c3cccnc3)CC2)cc1,-11,0,2,2,x
O=C(O)c1c(C(=O)O)c(-c2ccc(F)cc2)n2c1CCC2,44,-2,-10,4,-13
Cc1cc(Cl)nc(-n2nc(C)cc2C)n1,17,-5,-9,0,2
COc1ccc(C(=O)NCC(=O)O)cc1,-90,-5,-9,2,x
O=C1NC2=C(C(=O)CCC2)C(c2ccccc2)N1 (stereo not drawn),0,-6,-13,1,x
CCCc1nc2cc(CC(=O)OC)ccc2o1,72*,-6,-8,3,2
COc1cccc2[nH]c3c(=O)n(CCCN4CCOCC4)cnc3c12,-1,0,-2,0,10
CCCc1cc(C(=O)N2CCCC(C(=O)c3cc(C)c(OC)c(C)c3)C2)n(C)n1 (stereo not drawn),106*,-6,-3,0,8
Nc1ccc(-c2nc3ccc(N)cc3o2)cc1,1,-2,-7,0,x
CC(C)Cc1nc2ccccc2[nH]1,0,0,-4,1,x
O=C(c1ccccc1)N1CCN(C(=O)c2ccc([N+](=O)[O-])cc2)CC1,42,-4,-9,4,-2
COc1ccc(C(=O)C2CCCN(Cc3c[nH]c4ccccc34)C2)c(OC)c1 (stereo not drawn),55*,0,-5,40,2
COc1ccc(C(=O)Oc2ccc(/C=N/NC(=O)Cc3ccc([N+](=O)[O-])cc3)cc2)cc1,16,5,-7,85*,x
SMILES,VLA-4 inh,A3A deaminase,APOBEC3G inh,GRK2 inh,VLA-4 mod pick
CN(C)CCc1cc2c(c3c1ccc1ccccc13)OCO2,17,8,-8,0,x
COCCCn1c(C(C)C)nc2oc3cc(OC)ccc3c(=O)c2c1=O,0,-3,-6,8,x
CC(=O)Nc1ccc(S(=O)(=O)NCC(=O)NC(C)c2ccc(S(N)(=O)=O)cc2)cc1 (stereo not drawn),-3,1,-2,1,1
COc1ccc(/C=N/n2c(C)nc3ccccc3c2=O)cc1,17,-1,-6,0,x
COc1ccc(OC)c(C2CC(=O)Nc3cc(OC)c(OC)c(OC)c32)c1 (stereo not drawn),16,-1,-5,0,5
CN1C(=O)/C(=N\OC(=O)c2cccc3ccccc23)c2ccccc21,66*,-3,1,4,0
COc1oc(-c2ccc(Cl)cc2)nc1C(F)(F)F,3,0,2,1,x
COc1ccc(CNC(=O)c2cccc(S(=O)(=O)N3CCN(c4ccc(F)cc4)CC3)c2)cc1,x,-1,-3,x,x
CCOc1ccc(Oc2c(/C=N/NC(=O)COc3ccccc3OC)c(C)nn2-c2ccccc2)cc1,46,0,2,0,3
COc1ccc(C(=O)c2cc([N+](=O)[O-])ccc2N2CCOCC2)cc1,31,x,x,6,47*
CCNc1sc(C(=O)c2cccs2)c(N)c1-c1nc2ccccc2s1,-4,2,5,3,x
COc1ccc2sc(-c3ccccc3OC)c(-c3ccc(OCCN4CCOCC4)cc3)c2c1,x,4,0,0,2
O=C(NNS(=O)(=O)c1ccccc1)c1cc2cc3ccccc3nc2s1,12,-4,-5,0,x
COc1ccc2ccccc2c1C1CC(=O)N2CN(C3CCCCC3)CSC2=C1C#N (stereo not drawn),-9,-5,-9,1,x
COC(C(=O)Nc1ccc(S(=O)(=O)Nc2c(C)cccc2C)cc1)c1ccccc1 (stereo not drawn),-1,3,1,0,x
CN1CCN(c2nc(-c3ccccc3Cl)nc3ccccc23)CC1,6,-4,-8,0,x
Cc1ccccc1CN1CCNC(=O)C1CC(=O)N(C)CCC1CCOCC1 (stereo not drawn),8,-4,-9,3,x
O=C1C2CCCCN2C(=O)N1CCN1CCN(c2ccc([N+](=O)[O-])cc2)CC1 (stereo not drawn),93*,-1,0,0,3
O=C(COc1ccc([N+](=O)[O-])cc1)Nc1ccc2[nH]c(=O)[nH]c2c1,19,-1,-3,0,x
CCOc1ncccc1C(=O)OC(C)C(=O)Nc1ccc(Cl)cn1 (stereo not drawn),x,-2,6,x,x
CCn1ccc(C(=O)NC2C(=O)N3C(C(=O)O)=C(C)CSC23)n1 (stereo not drawn),-3,2,-1,0,x
O=C(Nc1ccc(N2CCOCC2)cc1N1CCOCC1)c1ccc(Br)cc1,12,-8,-8,0,x
O=C(NCc1cccc(F)c1)c1ccc2nc(N3CCOCC3)sc2c1,40,-4,-6,0,-1
CC(C)(C)N(NC(=O)Nc1ccccc1)C(=O)c1ccccc1Cl,94*,8,-2,6,-16
CC(/C=N/n1c(-c2cccnc2)n[nH]c1=S)=C\c1ccccc1,0,-4,23,4,x
CN(CC(=O)NCc1ccccc1F)S(=O)(=O)c1ccc(Cl)cc1,6,-3,-5,0,1

# Screening results deposited in PubChem BioAssay by several laboratories.
